Source: PubChem BioAssay (EPA / NIEHS)
Records with an inconclusive call do not appear. The source made the active and inactive calls. The calls were made as follows, unless noted: active = hit-call score of the fitted dose curve at least 0.9, where 1 is the maximum; inconclusive = response in the unintended direction; inactive = score below 0.9.

Legend:
[1] = target: mouse Estrogen Receptor alpha (Era), Esr1 (gene 13982) (UniProt P19785); experiment: NVS_NR_mERa: NovaScreen (NVS) Nuclear Receptor Binding Assay for mouse Estrogen Receptor alpha (Era) (AID 2283378);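 also: hit means loss of bound radioligand signal relative to DMSO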
Chain of mouse Estrogen Receptor alpha (Era), Esr1 (gene 13982) (P19785 whole entry, looked up): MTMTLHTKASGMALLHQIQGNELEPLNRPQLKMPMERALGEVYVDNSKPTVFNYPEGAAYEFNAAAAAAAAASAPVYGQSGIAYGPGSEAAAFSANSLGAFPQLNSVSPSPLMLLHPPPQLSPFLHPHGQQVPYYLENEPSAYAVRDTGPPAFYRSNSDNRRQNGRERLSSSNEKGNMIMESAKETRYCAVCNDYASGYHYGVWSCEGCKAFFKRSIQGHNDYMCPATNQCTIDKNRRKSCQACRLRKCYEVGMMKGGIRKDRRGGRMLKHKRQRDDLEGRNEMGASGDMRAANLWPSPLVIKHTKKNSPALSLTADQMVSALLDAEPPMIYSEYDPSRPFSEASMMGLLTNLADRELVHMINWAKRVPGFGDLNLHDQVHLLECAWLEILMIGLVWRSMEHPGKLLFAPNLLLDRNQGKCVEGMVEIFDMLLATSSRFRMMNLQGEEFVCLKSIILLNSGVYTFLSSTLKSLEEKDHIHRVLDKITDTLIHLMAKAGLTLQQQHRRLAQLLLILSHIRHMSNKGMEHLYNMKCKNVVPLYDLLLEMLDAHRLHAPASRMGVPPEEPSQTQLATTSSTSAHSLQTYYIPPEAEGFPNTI
Procedure, shortened: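 Cell-free radioligand binding with extracted mouse Era protein; competitive displacement of radiolabelled ligand, read by filter-based scintillation counting 18 hours after dosing. Loss of signal versus DMSO baseline taken as binding; single screening concentration 25 uM, actives followed in concentration series.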

[2] = target: Estrogen receptor beta (Homo sapiens) (UniProt Q92731); experiment: OT_ER_ERbERb_1440: Odyssey Thera (OT) 24-hour HEK293T Protein-Complementation Assay for Estrogen Receptor-beta/-beta Homodimer (AID 2283380);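 also: fluorescence gain from ER beta LBD homodimer complementation read by laser scanning cytometry; scored as signal increase over DMSO baseline for both agonists and antagonists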
Chain of Estrogen receptor beta (Homo sapiens) (Q92731 whole entry, looked up, the tested form may be a part): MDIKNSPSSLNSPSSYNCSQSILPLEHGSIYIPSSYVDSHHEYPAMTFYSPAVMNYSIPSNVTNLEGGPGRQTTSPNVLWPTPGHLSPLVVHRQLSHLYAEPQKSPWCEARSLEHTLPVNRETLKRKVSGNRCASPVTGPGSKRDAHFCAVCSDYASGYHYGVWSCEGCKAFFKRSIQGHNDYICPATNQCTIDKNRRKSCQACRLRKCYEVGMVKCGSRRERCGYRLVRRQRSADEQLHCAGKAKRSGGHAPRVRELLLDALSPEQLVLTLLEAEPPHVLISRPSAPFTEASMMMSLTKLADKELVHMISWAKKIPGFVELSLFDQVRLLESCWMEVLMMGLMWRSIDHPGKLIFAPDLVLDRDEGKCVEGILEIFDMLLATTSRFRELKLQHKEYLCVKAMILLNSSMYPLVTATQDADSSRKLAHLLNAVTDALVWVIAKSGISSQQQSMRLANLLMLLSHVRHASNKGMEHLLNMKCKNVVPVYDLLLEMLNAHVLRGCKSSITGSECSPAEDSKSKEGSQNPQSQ
Procedure, shortened: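 HEK293T cells stably expressing human ER-beta LBD (aa 310-547) PCA homodimer pair, dosed 24 h; formaldehyde-fixed, Draq5-stained. Readout: increase in nuclear (agonist) or nuclear plus cytoplasmic (antagonist) fluorescence intensity versus DMSO, gain-of-signal fitting.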

[3] = target: Estrogen receptor (Homo sapiens) (UniProt P03372); experiment: OT_ERa_GFPERaERE_0480: Odyssey Thera (OT) 8-hour HeLa Transcription Induction Assay for Estrogen Receptor (AID 2283381; active = hit-call score of the fitted dose curve at least 0.9, where 1 is the maximum; inactive = score below 0.9)
Chain of Estrogen receptor (Homo sapiens) (P03372 whole entry, looked up): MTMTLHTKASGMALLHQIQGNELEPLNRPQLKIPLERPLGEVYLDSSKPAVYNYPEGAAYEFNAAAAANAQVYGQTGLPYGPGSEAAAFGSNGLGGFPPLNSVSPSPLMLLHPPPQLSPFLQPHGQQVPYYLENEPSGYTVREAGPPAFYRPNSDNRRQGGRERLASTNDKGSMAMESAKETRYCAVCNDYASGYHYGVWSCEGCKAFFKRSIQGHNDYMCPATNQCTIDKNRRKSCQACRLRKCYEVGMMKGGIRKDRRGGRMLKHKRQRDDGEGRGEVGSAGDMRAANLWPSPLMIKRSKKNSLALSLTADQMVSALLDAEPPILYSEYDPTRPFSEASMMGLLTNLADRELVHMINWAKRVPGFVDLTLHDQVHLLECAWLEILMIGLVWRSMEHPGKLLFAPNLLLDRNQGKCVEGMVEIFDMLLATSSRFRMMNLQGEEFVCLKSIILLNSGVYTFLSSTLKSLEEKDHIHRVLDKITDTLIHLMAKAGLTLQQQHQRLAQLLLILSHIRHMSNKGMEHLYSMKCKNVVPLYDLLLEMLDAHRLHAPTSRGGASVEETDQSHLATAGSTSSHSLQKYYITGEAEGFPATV
Procedure, shortened: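 Cells (HeLa) receive compound; after 8 h, reporter fluorescence is imaged and quantified by high-content analysis. Gain-of-signal relative to DMSO gives the endpoint.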

[4] = target: Retinoic acid receptor RXR-alpha (Homo sapiens) (UniProt P19793); experiment: OT_NURR1_NURR1RXRa_1440: Odyssey Thera (OT) 24-hour HEK293T Protein Complementation Assay for Nurr1/retinoid X receptor (RXR) (AID 2283386)
Chain of Retinoic acid receptor RXR-alpha (Homo sapiens) (P19793 whole entry, looked up, the tested form may be a part): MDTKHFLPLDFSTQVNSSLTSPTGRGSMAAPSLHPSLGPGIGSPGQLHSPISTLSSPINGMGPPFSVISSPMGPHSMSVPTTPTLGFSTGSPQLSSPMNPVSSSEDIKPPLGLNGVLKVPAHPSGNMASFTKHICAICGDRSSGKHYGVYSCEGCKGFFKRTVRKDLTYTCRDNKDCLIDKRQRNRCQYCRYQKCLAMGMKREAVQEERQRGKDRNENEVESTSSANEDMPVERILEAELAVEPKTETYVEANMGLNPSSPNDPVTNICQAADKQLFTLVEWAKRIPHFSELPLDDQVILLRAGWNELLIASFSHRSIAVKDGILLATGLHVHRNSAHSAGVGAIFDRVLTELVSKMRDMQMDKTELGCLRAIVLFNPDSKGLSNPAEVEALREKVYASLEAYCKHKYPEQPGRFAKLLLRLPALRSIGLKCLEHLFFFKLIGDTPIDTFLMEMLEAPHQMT
Procedure, shortened: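 Measured as fluorescence from a reconstituted split reporter, this 24 h HEK293T complementation assay scores compound-induced gain of Nurr1/RXRα association relative to DMSO.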

[5] = target: Peroxisome proliferator-activated receptor gamma (Homo sapiens) (UniProt P37231); experiment: OT_PPARg_PPARgSRC1_0480: Odyssey Thera (OT) 8-hour Protein-Complementation Assay for Peroxisome Proliferator-activated Receptor Gamma / SRC-1 Co-activator (AID 2283387)
Chain of Peroxisome proliferator-activated receptor gamma (Homo sapiens) (P37231 whole entry, looked up, the tested form may be a part): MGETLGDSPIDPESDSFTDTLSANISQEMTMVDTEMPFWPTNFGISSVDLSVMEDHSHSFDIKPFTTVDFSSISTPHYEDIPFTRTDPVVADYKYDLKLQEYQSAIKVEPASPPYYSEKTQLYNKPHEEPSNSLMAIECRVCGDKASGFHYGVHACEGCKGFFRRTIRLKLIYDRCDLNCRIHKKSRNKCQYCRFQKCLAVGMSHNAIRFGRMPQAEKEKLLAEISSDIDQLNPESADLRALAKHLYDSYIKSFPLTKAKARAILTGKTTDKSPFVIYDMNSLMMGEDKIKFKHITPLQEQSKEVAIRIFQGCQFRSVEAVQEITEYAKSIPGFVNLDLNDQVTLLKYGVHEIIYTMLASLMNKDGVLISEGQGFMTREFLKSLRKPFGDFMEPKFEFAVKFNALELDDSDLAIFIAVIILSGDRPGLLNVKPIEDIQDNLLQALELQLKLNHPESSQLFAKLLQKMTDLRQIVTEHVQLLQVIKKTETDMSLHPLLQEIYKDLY
Procedure, shortened: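 Split-YFP (IFP1/IFP2) PPARg/SRC-1 reporter, HEK293T, 37 °C, 5% CO2; 8 h compound; formaldehyde fix + Draq5; high-content imaging, N/C ratio, ≥350 cells/image, positive direction vs DMSO.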

[6] = target: Peroxisome proliferator-activated receptor gamma (Homo sapiens) (UniProt P37231); experiment: OT_PPARg_PPARgSRC1_1440: Odyssey Thera (OT) 24-hour Protein-Complementation Assay for Peroxisome Proliferator-activated Receptor Gamma/ SRC-1 Co-activator (AID 2283388)
Procedure, shortened: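 HEK293T cells transiently transfected with PPARg and SRC-1 fused via (Gly4Ser)2 linker to split Venus YFP fragments (IFP1/IFP2) were dosed 24 h; fixed, Draq5-stained, imaged at 488/635 nm; nuclear/cytoplasmic fluorescence ratio scored versus DMSO baseline, gain-of-signal.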

[7] = CEETOX_H295R_OHPREG: CeeTox H295R High-throughput Steroidogenesis Assay for OH-Pregnenolone (OHPREG) (AID 2283434; active = hit-call score of the fitted dose curve at least 0.9, where 1 is the maximum; inactive = score below 0.9); conditions: actives raise or lower the signal
Procedure, shortened: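 Human adrenal H295R cells were prestimulated 48 h with 10 uM forskolin, then exposed 48 h to chemical in 0.1% DMSO. Medium 17alpha-hydroxypregnenolone was quantified by HPLC-MS/MS after MTBE extraction; bidirectional fitting versus DMSO baseline.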

[8] = CEETOX_H295R_OHPROG: CeeTox H295R High-throughput Steroidogenesis Assay for OH-Progesterone (OHPROG) (AID 2283435; active = hit-call score of the fitted dose curve at least 0.9, where 1 is the maximum; inactive = score below 0.9;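 as to AC50: 17alpha-hydroxyprogesterone secreted into medium measured by HPLC-MS/MS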); conditions: actives raise or lower the signal
Procedure, shortened: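 Secreted 17alpha-hydroxyprogesterone is read by tandem MS from media of forskolin-primed H295R cells dosed with chemical for 48 h. Activity is fitted in both directions against DMSO baseline; cytotoxic concentrations are re-tested diluted.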

[9] = target: Estrogen receptor (Homo sapiens) (UniProt P03372); experiment: OT_ERa_GFPERaERE_0120: Odyssey Thera (OT) 2-hour HeLa Transcription Induction Assay for Estrogen Receptor (AID 2283382)
Procedure, shortened: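 Measures ESR1 pathway reporter gain-of-signal in HeLa cells after a 2-hour treatment, detected as fluorescent protein induction by microscopy, DMSO as baseline.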

[10] = target: Retinoic acid receptor RXR-alpha (Homo sapiens) (UniProt P19793); experiment: OT_NURR1_NURR1RXRa_0480: Odyssey Thera (OT) 8-hour HEK293T Protein Complementation Assay for Nurr1/retinoid X receptor (RXR) (AID 2283385)
Procedure, shortened: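 Compounds are applied to HEK293T cells carrying Nurr1 and RXRα linked to reporter fragments. After 8 h, fluorescence intensity reports heterodimer formation, with DMSO as baseline.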

[11] = target: Agonist Androgen Response Element (ARE), AR (gene 367) (UniProt P10275); experiment: OT_AR_ARELUC_AG_1440: Odyssey Thera (OT) 24-hour CHO-K1 Luciferase Assay for Agonist Androgen Response Element (ARE) (AID 2283379)
Chain of Agonist Androgen Response Element (ARE), AR (gene 367) (P10275 whole entry, looked up): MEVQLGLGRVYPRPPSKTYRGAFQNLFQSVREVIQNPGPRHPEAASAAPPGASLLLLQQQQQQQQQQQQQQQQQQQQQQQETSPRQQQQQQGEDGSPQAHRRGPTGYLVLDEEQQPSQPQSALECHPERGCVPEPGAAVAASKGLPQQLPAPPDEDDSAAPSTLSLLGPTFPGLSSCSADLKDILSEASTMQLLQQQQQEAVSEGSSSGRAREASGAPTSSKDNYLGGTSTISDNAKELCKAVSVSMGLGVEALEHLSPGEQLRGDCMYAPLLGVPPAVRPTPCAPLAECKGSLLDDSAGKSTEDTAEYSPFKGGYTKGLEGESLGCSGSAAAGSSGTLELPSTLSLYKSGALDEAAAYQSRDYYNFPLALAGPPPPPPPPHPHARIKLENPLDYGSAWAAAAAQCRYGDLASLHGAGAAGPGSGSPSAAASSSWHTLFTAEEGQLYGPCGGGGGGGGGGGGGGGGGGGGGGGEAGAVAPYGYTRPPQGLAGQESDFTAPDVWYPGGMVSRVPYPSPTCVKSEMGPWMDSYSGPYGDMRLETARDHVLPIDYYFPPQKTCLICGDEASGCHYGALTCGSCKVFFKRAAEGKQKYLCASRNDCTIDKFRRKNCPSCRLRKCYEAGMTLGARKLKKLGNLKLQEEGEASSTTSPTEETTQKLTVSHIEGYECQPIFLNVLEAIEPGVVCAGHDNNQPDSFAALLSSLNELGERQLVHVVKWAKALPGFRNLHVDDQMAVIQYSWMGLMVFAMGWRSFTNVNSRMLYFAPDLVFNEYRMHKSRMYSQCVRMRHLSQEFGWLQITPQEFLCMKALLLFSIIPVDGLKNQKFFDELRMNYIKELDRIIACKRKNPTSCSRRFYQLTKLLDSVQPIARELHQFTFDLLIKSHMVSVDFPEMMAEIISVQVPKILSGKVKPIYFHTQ
Procedure, shortened: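 Seed CHO-K1 cells; dose compounds for 24 h; add D-luciferin plus ATP in PBS; read luminescence. Signal increase relative to vehicle defines agonist activity, with at least 3 replicate wells per sample.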

[12] = CEETOX_H295R_11DCORT: CeeTox H295R High-throughput Steroidogenesis Assay for 11-Deoxycortisol (11DCORT) (AID 2283432; active = hit-call score of the fitted dose curve at least 0.9, where 1 is the maximum; inactive = score below 0.9;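 as to AC50: 11-deoxycortisol secreted into the medium measured by LC-MS/MS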); conditions: actives raise or lower the signal
Procedure, shortened: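 Steroidogenesis in human H295R cells: 48 h chemical exposure after forskolin priming, 11-deoxycortisol measured by LC-MS/MS.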

[13] = CEETOX_H295R_ANDR: CeeTox H295R High-throughput Steroidogenesis Assay for Androstenedione (ANDR) (AID 2283436; active = hit-call score of the fitted dose curve at least 0.9, where 1 is the maximum; inactive = score below 0.9); conditions: actives raise or lower the signal
Procedure, shortened: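 H295R human adrenal cells (passages ≤10) were exposed to test chemicals for 48 h; androstenedione in medium was MTBE-extracted and quantified by HPLC-MS/MS against a 7-point standard curve. Bidirectional fitting used DMSO as baseline.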

[14] = CEETOX_H295R_CORTIC: CeeTox H295R High-throughput Steroidogenesis Assay for Corticosterone (CORTIC) (AID 2283437; active = hit-call score of the fitted dose curve at least 0.9, where 1 is the maximum; inactive = score below 0.9;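 also: corticosterone secreted into medium quantified by mass spectrometry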); conditions: actives raise or lower the signal
Procedure, shortened: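 H295R cells were prestimulated 48 h with 10 uM forskolin, then exposed 48 h to test chemical in 0.1% DMSO. Medium corticosterone was MTBE-extracted and quantified by HPLC-MS/MS; bidirectional fit versus DMSO baseline.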

[15] = CEETOX_H295R_CORTISOL: CeeTox H295R High-throughput Steroidogenesis Assay for Cortisol (AID 2283438; active = hit-call score of the fitted dose curve at least 0.9, where 1 is the maximum; inactive = score below 0.9;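 also: cortisol secreted into medium quantified by LC-MS/MS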); conditions: actives raise or lower the signal
Procedure, shortened: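 Human adrenocortical H295R cells (passage ≤10) received test chemicals for 48 h after forskolin priming. Secreted cortisol was measured by LC-MS/MS.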

[16] = target: Bile acid receptor (Homo sapiens) (UniProt Q96RI1); experiment: OT_FXR_FXRSRC1_0480: Odyssey Thera (OT) 8-hour HEK293T Protein-Complementation Assay for Farnesoid X receptor/SRC-1 Co-activator (AID 2283383)
Chain of Bile acid receptor (Homo sapiens) (Q96RI1 whole entry, looked up, the tested form may be a part): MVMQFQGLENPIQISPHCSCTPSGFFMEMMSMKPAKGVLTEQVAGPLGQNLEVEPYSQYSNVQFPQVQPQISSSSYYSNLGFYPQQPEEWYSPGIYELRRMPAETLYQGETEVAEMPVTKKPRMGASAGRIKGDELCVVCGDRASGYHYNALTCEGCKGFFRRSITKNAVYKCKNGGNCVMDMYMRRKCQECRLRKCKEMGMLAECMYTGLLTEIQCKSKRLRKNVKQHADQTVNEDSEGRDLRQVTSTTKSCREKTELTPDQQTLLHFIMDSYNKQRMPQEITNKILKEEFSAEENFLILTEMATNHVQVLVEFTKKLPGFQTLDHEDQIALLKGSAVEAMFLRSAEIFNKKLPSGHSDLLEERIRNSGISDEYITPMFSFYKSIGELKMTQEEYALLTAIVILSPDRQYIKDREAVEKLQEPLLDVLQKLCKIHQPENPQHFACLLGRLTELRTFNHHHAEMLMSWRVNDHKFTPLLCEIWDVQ
Procedure, shortened: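 Co-activator recruitment to FXR was measured in living HEK293T cells, where interaction of the two fused partners restored an active fluorescent reporter. Signal gain after 8 h treatment was referenced to DMSO.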

[17] = target: Bile acid receptor (Homo sapiens) (UniProt Q96RI1); experiment: OT_FXR_FXRSRC1_1440: Odyssey Thera (OT) 24-hour HEK293T Protein-Complementation Assay for Farnesoid X receptor/SRC-1 Co-activator (AID 2283384)
Procedure, shortened: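 Cell-based binding reporter: interaction of FXR with SRC-1 brings reporter fragments together, giving a fluorescence signal read 24 h after dosing of HEK293T cells.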

Measured: AC50

NNC(=S)NN
active: [1] 0.0993 µM | [7] 50 µM | [8] 50 µM
inactive: [2] | [3] | [4] | [5] | [6]

CC(C)OC(=O)Nc1ccccc1
inactive: [3] | [9] | [10] | [5] | [6] | [7] | [8]
active: [1] 5.18 µM

CC12CC1(C)C(=O)N(c1cc(Cl)cc(Cl)c1)C2=O (configuration not stated)
active: [8] 20.9 µM | [13] 30.9 µM | [14] 14.1 µM
not listed: [1] | [3] | [9] | [16] | [17]
inactive: all other assays above

CC1(C)CCC(Cc2ccc(Cl)cc2)C1(O)Cn1cncn1 (configuration not stated)
active: [16] 24.3 µM | [17] 31.6 µM | [7] 0.143 µM | [8] 0.0959 µM
inactive: [1] | [3] | [10] | [4] | [5] | [6]

ClCC(Cl)CCl
inactive: [1] | [10] | [4]

O=[N+]([O-])c1ccc(O)c([N+](=O)[O-])c1
inactive: [11] | [2] | [3] | [10] | [5] | [6]

CNC(=O)O/N=C/C(C)(C)S(C)=O (configuration not stated)
inactive: [2] | [3] | [16] | [10] | [4] | [5] | [6]

[O-][Cl+2]([O-])O
inactive: [2] | [3] | [16] | [17] | [5] | [6]

COC(=O)c1sccc1S(=O)(=O)NC(=O)Nc1nc(C)nc(OC)n1
inactive: [2] | [3] | [9] | [4] | [5] | [6]

OCc1ccco1
inactive: [2] | [3] | [16] | [10] | [5] | [6]

c1cc[c]([Hg][c]2ccccc2)cc1
inactive: [11] | [2] | [3] | [9] | [5]
active: [16] 29 µM | [17] 51.6 µM | [10] 29.7 µM | [4] 63.4 µM | [6] 50 µM

Oc1ccc(-c2ccccc2)cc1
active: [1] 17.7 µM | [2] 11.8 µM | [16] 33.3 µM | [17] 33.3 µM | [4] 50 µM | [12] 87.6 µM | [7] 74.2 µM | [8] 13.1 µM | [14] 14 µM
inactive: [10] | [5] | [6] | [15]

O=C1C(Cl)=C(Cl)C(=O)c2ccccc21
active: [10] 11.4 µM | [5] 11.8 µM | [6] 11.8 µM
inactive: [2] | [3] | [9]

Cl/C=C\C[N+]12CN3CN(CN(C3)C1)C2
inactive: [2] | [9] | [5] | [6]
active: [3] 82.2 µM

CC(C)(c1ccc(OCC2CO2)cc1)c1ccc(OCC2CO2)cc1 (configuration not stated)
inactive: [11] | [2] | [3] | [10] | [5] | [6]

O=S(=O)(c1ccc(Cl)cc1)c1ccc(Cl)cc1
inactive: [2] | [3] | [9] | [4] | [5] | [6]

COc1ccc(C=O)cc1OC
inactive: [2] | [3] | [9] | [10] | [4] | [5] | [6]

O=c1[nH]c(=O)[nH]c(=O)[nH]1
inactive: [2] | [4] | [5] | [6]
active: [11] 17.2 µM

O=C1CCCN1
inactive: [1] | [3] | [17] | [4] | [5]

CN(CCCC(=O)c1cccnc1)N=O
inactive: [12] | [7] | [8] | [13] | [14] | [15]

C=CC(=O)N(C)C
inactive: [12] | [7] | [8] | [14] | [15]

COc1ccc(C=O)cc1
inactive: [3] | [10] | [5] | [6]

CCCCOCCOC(C)=O
inactive: [3] | [16] | [17] | [5] | [6]

Cc1ccccc1N
inactive: [10] | [4]
